Records with an inconclusive call do not appear. A call without a number means that no potency is given here. Values without a mark were called inactive. Activity calls are given as the source filed them. The call rests on the fitted dose curve; in most records, active means well fitted curve in the direction sought with a large enough effect; inconclusive means small, poorly fitted or top-dose-only effect, or another doubt; inactive means no such curve, though single readings can be large; an effect the other way counts as inactive or inconclusive.
Legend:
[1] = target: Cellular tumor antigen p53 (Homo sapiens) (UniProt P04637); assay: Primary qHTS for small molecule compounds that upregulate eGFP-tagged delta133p53alpha (in N-terminal) cells. (AID 2060322); conditions: NCI-H358 eGFP-delta133p53alpha fluorescence, 24 h; activation: hits give high values; further: nearly all actives have a fitted effect of over 75% in size; further: potency means the concentration at half of the fitted maximal effect; on activation: series mostly up to about 56 µM
Cellular tumor antigen p53 (Homo sapiens), sequence (P04637 whole entry, looked up): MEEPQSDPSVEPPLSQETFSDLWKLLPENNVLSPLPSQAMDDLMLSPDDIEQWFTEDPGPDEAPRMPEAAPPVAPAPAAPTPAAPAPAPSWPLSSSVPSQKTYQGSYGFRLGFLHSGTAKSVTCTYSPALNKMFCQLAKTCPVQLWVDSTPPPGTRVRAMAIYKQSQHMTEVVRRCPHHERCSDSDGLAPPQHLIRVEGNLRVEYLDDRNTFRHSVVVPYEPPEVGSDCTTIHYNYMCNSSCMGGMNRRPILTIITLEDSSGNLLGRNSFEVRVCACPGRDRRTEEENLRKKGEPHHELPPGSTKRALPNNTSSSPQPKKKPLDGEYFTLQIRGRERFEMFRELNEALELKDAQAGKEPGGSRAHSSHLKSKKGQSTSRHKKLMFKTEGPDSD
Summary of the method: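 NCI-H358 cells pre-induced 24 h with 10 ng/ml doxycycline to express N-terminal eGFP-delta133p53alpha, then dosed 24 h at 37C without doxycycline; fixed, Hoechst-stained, GFP intensity by laser scanning cytometry, normalized to DMSO (0%) and 57.5 uM 5-azacytidine (100%).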

[2] = target: Aldehyde dehydrogenase, mitochondrial (Homo sapiens) (UniProt P05091); assay: qHTS for Inhibitors of the Aldehyde Dehydrogenase Family (ALDH2) Primary screen (AID 2061308); further: nearly all actives have a fitted effect of over 55% in size
[3] = target: Retinaldehyde dehydrogenase 3 (Homo sapiens) (UniProt P47895); assay: qHTS for Inhibitors of the Aldehyde Dehydrogenase Family (ALDH1A3) Primary screen (AID 2061315)

SMILES | activation [1] | Potency [2] | Potency [3] | activity change, negative = inhibition [2] | activity change, negative = inhibition [3] | Potency [1]
CC(=O)O[C@@H]1[C@@H](CO)O[C@@](CO)(O[C@H]2O[C@H](COC(=O)/C=C/c3ccccc3)[C@@H](O)[C@H](O)[C@H]2O)[C@H]1O | 2.29% | inactive | inactive | – | – | –
COC(=O)C1(Cc2ccc(O)cc2)OC(=O)C(OC)=C1c1ccc(O)cc1 (centres undefined) | -7.63% | inactive | inactive | – | – | –
CC1(C)C[C@H]2C3=CCC4[C@@]5(C)CC[C@H](O[C@H]6O[C@H](C(=O)O)[C@@H](O)[C@H](O)[C@H]6O[C@H]6O[C@H](CO)[C@@H](O)[C@H](O)[C@H]6O[C@@H]6O[C@H](CO)[C@@H](O)[C@H](O)[C@H]6O)[C@](C)(CO)C5CC[C@@]4(C)[C@]3(C)CC[C@@]2(C)[C@H](O[C@@H]2OC[C@H](O)[C@H](OC3O[C@H](CO)[C@@H](O)[C@H](O)[C@H]3O)[C@H]2O)[C@@H]1O (some centres undefined) | -19.8% | – | – | 2.01% [at 11.2 µM] | 14.7% [at 11.2 µM] | –
CCC(C)(C)C1CCc2c(sc(NC(=O)c3ccc(Br)cc3)c2C#N)C1 (centres undefined) | -0.333% | inactive | inactive | – | – | –
CC(=O)c1c(C)cc(O)cc1O[C@@H]1O[C@H](CO)[C@@H](O)[C@H](O)[C@H]1O | -17.6% | inactive | inactive | – | – | –
CC(C)CC(=O)O[C@@H]1OC=C(CO[C@@H]2O[C@H](CO)[C@@H](O)[C@H](O)[C@H]2O)[C@H]2[C@@H]3O[C@H]3[C@@](O)(CO)[C@@H]12 | -3.05% | inactive | inactive | – | – | –
C[C@@H]1O[C@@H](O[C@@H]2[C@@H](O)[C@H](O[C@H]3[C@H](O[C@H]4CC[C@@]5(C)C(CC[C@]6(C)C5CC=C5[C@@H]7CC(C)(C)CC[C@]7(C(=O)O[C@@H]7O[C@H](CO)[C@@H](O)[C@H](O)[C@H]7O)CC[C@]56C)C4(C)C)O[C@H](C(=O)O)[C@@H](O)[C@@H]3O)OC[C@H]2O)[C@H](O)[C@H](O)[C@H]1O (some centres undefined) | -27.5% | inactive | inactive | – | – | –
CC(C)c1cc(C(=O)N2CC[C@@H](NC(=O)C3CC3)C2)n[nH]1 | -7.67% | inactive | inactive | – | – | –
C=C(C(=O)O)C1CC2=C(C)CCCC2(C)C[C@@H]1O (some centres undefined) | -16.1% | inactive | inactive | – | – | –
C/C=C(/C=C(C)/C=C/C=C/C=C(\C)C(=O)C12OC1C(O)(CCO)NC2=O)C(=O)OC (centres undefined) | -13.7% | inactive | inactive | – | – | –
CC(NC(=O)CC(=O)O)C(=O)Nc1ccccc1C(N)=O (centres undefined) | -3.05% | inactive | inactive | – | – | –
CC(C)=CCCC1(C)C=Cc2c(c(C)cc3c2[nH]c2ccccc23)O1 (centres undefined) | 2.29% | inactive | inactive | – | – | –
C/C=C(/C)C(=O)OC1C=C2C3C(C)C(C)C(OC(=O)C(C)C(C)O)CC3(C)CCC2(C)C2(C)CC(OC(C)=O)C3C(C)(C)C(O)C(=O)CC3(C)C12 (centres undefined) | -17% | inactive | inactive | – | – | –
O=C(O)Cc1cc(I)c(Oc2ccc(O)c(I)c2)c(I)c1 | 2.39% | inactive | inactive | – | – | –
Cc1ccc(Sc2cncc3sc(C(N)=O)cc23)cc1 | -17.7% | inactive | inactive | – | – | –
C=C(C(=O)O)C1CC(OC(=O)CC(C)CC)C2(C)CCCC(=C)C2C1 (centres undefined) | -13% | inactive | inactive | – | – | –
C=CC1(C)CC2CCC3C(C)(C(=O)O)CCCC3(C)C2=CC1=O (centres undefined) | -16% | inactive | inactive | – | – | –
CC1CC(=O)[C@]2(O)C(C(=O)OCCc3ccc(O)cc3)=CO[C@@H](O[C@@H]3O[C@H](CO)[C@@H](O)[C@H](O)[C@H]3O)[C@H]12 (some centres undefined) | -18.3% | inactive | inactive | – | – | –
C=CC(C)(O)CC/C=C(\C)C(=O)O[C@@H]1[C@@H](O)[C@H](OC(C)(C=C)CC/C=C(\C)C(=O)O)O[C@H](CO)[C@H]1OC(=O)/C(C)=C/CCC(C)(O)C=C (some centres undefined) | 9.92% | inactive | inactive | – | – | –
CCN1CCN(Cc2ccc(-c3cc4c(NC(C)c5ccccc5)ncnc4[nH]3)cc2)CC1 (centres undefined) | – | inactive | inactive | – | – | 26.9 µM (active)
C[C@H](CCC(=O)O)[C@H]1CC[C@H]2[C@@H]3C[C@H](O)[C@@H]4C[C@H](O)CC[C@]4(C)[C@H]3CC[C@]12C | 1% | inactive | inactive | – | – | –
COc1cc([C@H]2OC[C@@H]3[C@@H](c4ccc(O[C@@H]5O[C@H](CO)[C@@H](O)[C@H](O)[C@H]5O)c(OC)c4)OC[C@]23O)ccc1O | 3.57% | inactive | inactive | – | – | –
CC(=O)N[C@H]1[C@H](O[C@H]2CC[C@@]3(C)C(CC[C@]4(C)C3CC=C3[C@@H]5CC(C)(C)CC[C@]5(C(=O)OC5OCC(O)C(O)C5O)CC[C@]34C)C2(C)C)O[C@H](COC2OC(C)C(O)C(OC3OC(C)C(O)C(O)C3O)C2O)[C@@H](O)[C@@H]1O (some centres undefined) | -26% | inactive | inactive | – | – | –
